From PubChem BioAssay (Tox21)
Results filed as inconclusive are left out. Activity calls are given as the source filed them. Calls follow the shape of the dose curve; as a rule, active = well fitted curve in the direction sought with a large enough effect in the repeat runs; inconclusive = weak or mixed curves; inactive = no such curve, though single readings can be large; an effect the other way counts as inactive or inconclusive.

Legend:
[1] = qHTS RealTime-Glo MT Cell Viability Assay in HepG2 cells - 40 hour (AID 1224870); also: nearly all actives have a fitted effect of over 50% in size
How it was run: (§1)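 HepG2 cells mixed with RealTime-Glo MT reagents (NanoLuc plus cell-permeant prosubstrate) were seeded at 600 cells/well, incubated 5 h at 37 C/5% CO2, then pinned with compounds in DMSO; nonlytic luminescence tracked viability during 40 h treatment.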

[2] = A CellTox Green Cytotoxicity Assay to monitor cytotoxicity in HEK293 cells - 40 hour (AID 1224871); also: nearly all actives have a fitted effect of over 45% in size
How it was run: (§2)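 Fluorescence intensity, read at 0, 8, 16, 24, 32 and 40 h of compound treatment, reflected dye binding to DNA of dead HEK293 cells; compounds (23 nL, DMSO) were added 5 h after plating cells with reagent.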

[3] = qHTS RealTime-Glo MT Cell Viability Assay in HEK293 cells - 16 hour (AID 1224872); also: top concentration of the series differs between compounds; nearly all actives have a fitted effect of over 50% in size
How it was run: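 Nonlytic real-time viability readout: viable cells convert prosubstrate to NanoLuc substrate, giving luminescence proportional to live cell number. HEK293, 600 cells/well, compound added after 5 h, continuous culture at 37 C.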

[4] = qHTS RealTime-Glo MT Cell Viability Assay in HepG2 cells - 8 hour (AID 1224873); also: nearly all actives have a fitted effect of over 55% in size
How it was run: as §1

[5] = qHTS RealTime-Glo MT Cell Viability Assay in HEK293 cells - 40 hour (AID 1224874); conditions: RealTime-Glo luminescence; max response: stronger effect = lower value; also: nearly all actives have a fitted effect of over 50% in size
How it was run: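 Viable HEK293 cells reduce a cell-permeant prosubstrate; the product diffuses out and is consumed by NanoLuc in the medium to give light. Compounds went in after a 5 h incubation and plates were read over the treatment course.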

[6] = A CellTox Green Cytotoxicity Assay to monitor cytotoxicity in HEK293 cells - 24 hour (AID 1224875); also: series mostly up to about 77 µM; nearly all actives have a fitted effect of over 45% in size
How it was run: as §2

[7] = A CellTox Green Cytotoxicity Assay to monitor cytotoxicity in HepG2 cells - 16 hour (AID 1224876); also: nearly all actives have a fitted effect of over 45% in size
How it was run: (§3)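 Using 1536-well format, dye-containing HepG2 suspension was seeded, allowed 5 h at 37 C/5% CO2, dosed by pintool with compounds, positive and negative controls, and imaged for fluorescence across 40 h.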

[8] = qHTS RealTime-Glo MT Cell Viability Assay in HepG2 cells - 32 hour (AID 1224877); also: nearly all actives have a fitted effect of over 55% in size
How it was run: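 Luminescence read-out: viable HepG2 cells reduce a prosubstrate to a NanoLuc substrate, giving a signal proportional to live cell number. Reads taken at 0, 8, 16, 24, 32 and 40 h of compound exposure at 37 C.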

[9] = A CellTox Green Cytotoxicity Assay to monitor cytotoxicity in HepG2 cells - 24 hour (AID 1224878); also: nearly all actives have a fitted effect of over 45% in size
How it was run: as §3

[10] = A CellTox Green Cytotoxicity Assay to monitor cytotoxicity in HepG2 cells - 40 hour (AID 1224879); also: nearly all actives have a fitted effect of over 40% in size
How it was run: as §3
% is scaled to controls: 0 for no effect and ±100 for the full control effect.

CC(CC=O)CCCC(C)(C)O (stereo not given)
inactive: outcome [1] | Potency [2] | Potency [3] | outcome [4] | max response [5] 3.36% | outcome [6] | outcome [7] | outcome [8] | outcome [9] | Potency [10]

O=C(O)C(=O)Cc1ccccc1
inactive: outcome [1] | Potency [2] | Potency [3] | outcome [4] | max response [5] 14.4% | outcome [6] | outcome [7] | outcome [8] | outcome [9] | Potency [10]

CC(=O)Nc1ccc(S(=O)(=O)Cl)cc1
inactive: outcome [1] | Potency [2] | Potency [3] | outcome [4] | max response [5] -6.18% | outcome [6] | outcome [7] | outcome [8] | outcome [9] | Potency [10]

Oc1cn2c(n1)Nc1ccc(Cl)c(Cl)c1C2
inactive: activity change, negative = cytotoxic [1] -4.5% [at 15.8 µM] | cytotoxicity increase [2] 2.17% [at 15.8 µM] | activity change, negative = cytotoxicity [3] 6.18% [at 15.8 µM] | viability change, negative = cytotoxic [4] -0.13% [at 15.8 µM] | max response [5] 10.9% | activity change [6] -3.58% [at 15.8 µM] | cytotoxicity increase [7] -4.2% [at 15.8 µM] | activity change, negative = cytotoxic [8] -1.97% [at 15.8 µM] | cytotoxicity [9] -5.44% [at 15.8 µM] | cytotoxicity increase [10] -8.09% [at 15.8 µM]

CCOC(=O)/C=C/c1ccccc1
inactive: outcome [1] | Potency [2] | Potency [3] | outcome [4] | max response [5] -4.48% | outcome [6] | outcome [7] | outcome [8] | outcome [9] | Potency [10]

CC(C(=O)O)c1ccc2c(c1)CC(=O)c1ccccc1S2 (stereo not given)
inactive: outcome [1] | Potency [2] | Potency [3] | outcome [4] | max response [5] -2.02% | outcome [6] | outcome [7] | outcome [8] | outcome [9] | Potency [10]

CC(C)=O
inactive: outcome [1] | Potency [2] | Potency [3] | outcome [4] | max response [5] 0.384% | outcome [6] | outcome [7] | outcome [8] | outcome [9] | Potency [10]

CN(C)c1ccc(C=O)cc1
inactive: outcome [1] | Potency [2] | Potency [3] | outcome [4] | max response [5] 14.8% | outcome [6] | outcome [7] | outcome [8] | outcome [9] | Potency [10]

CCCCCCCCCC(C)=O
inactive: outcome [1] | Potency [2] | Potency [3] | outcome [4] | max response [5] 10.3% | outcome [6] | outcome [7] | outcome [8] | outcome [9] | Potency [10]

OC[C@H](Cc1cccc(O)c1)[C@H](CO)Cc1cccc(O)c1
inactive: outcome [1] | Potency [2] | Potency [3] | outcome [4] | max response [5] -10.5% | outcome [6] | outcome [7] | outcome [8] | outcome [9] | Potency [10]

COC(=O)CCc1ccc(OCC(O)CNC(C)C)cc1 (stereo not given)
inactive: outcome [1] | Potency [2] | Potency [3] | outcome [4] | max response [5] 5.47% | outcome [6] | outcome [7] | outcome [8] | outcome [9] | Potency [10]

CC(=O)CCCCn1c(=O)c2c(ncn2C)n(C)c1=O
inactive: outcome [1] | Potency [2] | Potency [3] | outcome [4] | max response [5] -0.881% | outcome [6] | outcome [7] | outcome [8] | outcome [9] | Potency [10]

CCCCN
inactive: outcome [1] | Potency [2] | Potency [3] | outcome [4] | max response [5] 9.77% | outcome [6] | outcome [7] | outcome [8] | outcome [9] | Potency [10]

CC/C=C\CC1=C(C)CCC1=O
inactive: outcome [1] | Potency [2] | Potency [3] | outcome [4] | max response [5] 0.983% | outcome [6] | outcome [7] | outcome [8] | outcome [9] | Potency [10]

CCc1ccc(C=O)cc1
inactive: outcome [1] | Potency [2] | Potency [3] | outcome [4] | max response [5] -4.49% | outcome [6] | outcome [7] | outcome [8] | outcome [9] | Potency [10]

CC(=O)NCCCCCC(=O)O
inactive: outcome [1] | Potency [2] | Potency [3] | outcome [4] | max response [5] 5.61% | outcome [6] | outcome [7] | outcome [8] | outcome [9] | Potency [10]

C=C(C)C1CCC(C)(O)CC1 (stereo not given)
inactive: outcome [1] | Potency [2] | Potency [3] | outcome [4] | max response [5] 2.04% | outcome [6] | outcome [7] | outcome [8] | outcome [9] | Potency [10]

O=C(O)c1cc(Br)c(O)c(Br)c1
inactive: outcome [1] | Potency [2] | Potency [3] | outcome [4] | max response [5] -4.67% | outcome [6] | outcome [7] | outcome [8] | outcome [9] | Potency [10]

C[C@@H](O)[C@H]1C(=O)N2C(C(=O)O)=C(SCCN=CN)C[C@H]12
inactive: outcome [1] | Potency [2] | Potency [3] | outcome [4] | max response [5] 2.62% | outcome [6] | outcome [7] | outcome [8] | outcome [9] | Potency [10]

O=S(O)(O)=S
inactive: activity change, negative = cytotoxic [1] 5.36% [at 6.97 µM] | cytotoxicity increase [2] -0.26% [at 6.97 µM] | activity change, negative = cytotoxicity [3] 0.498% [at 6.97 µM] | viability change, negative = cytotoxic [4] 0.222% [at 6.97 µM] | max response [5] 0.994% | activity change [6] -0.341% [at 6.97 µM] | cytotoxicity increase [7] -0.212% [at 6.97 µM] | activity change, negative = cytotoxic [8] 5.2% [at 6.97 µM] | cytotoxicity [9] -1.5% [at 6.97 µM] | cytotoxicity increase [10] -1.37% [at 6.97 µM]

COc1cc(C(=S)N2CCOCC2)cc(OC)c1OC
inactive: outcome [1] | Potency [2] | Potency [3] | outcome [4] | max response [5] 4.79% | outcome [6] | outcome [7] | outcome [8] | outcome [9] | Potency [10]

NS(=O)(=O)c1ccc(NC(=O)CCC(=O)O)cc1
inactive: outcome [1] | Potency [2] | Potency [3] | outcome [4] | max response [5] 3.03% | outcome [6] | outcome [7] | outcome [8] | outcome [9] | Potency [10]
